Shown is part of a subset that was picked to be rich in the strongest signals.
Tests used:
Experiment in all cases: glycan array binding signal (z-score within array); higher = stronger binding
Conditions in all cases: glycan notation: IUPAC condensed, linker removed
[1] = biological target: Fuc(a1-2)Gal(b1-3)GalNAc(b1-3)Gal(a1-4)Gal(b1-4)Glc
Summary of the method: (§1)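 Columns mapping to the same glycan were averaged after glycan names were converted to IUPAC-condensed notation. The data come from 3228 arrays in the Consortium for Functional Glycomics database, limited to those with an available protein sequence. Binding is reported as a within-array Z-score averaged across arrays of one protein sequence and across linkers.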

[2] = biological target: Fuc(a1-2)Gal(b1-3)GlcNAc(b1-2)Man(a1-3)[Fuc(a1-2)Gal(b1-3)GlcNAc(b1-2)Man(a1-6)]Man(b1-4)GlcNAc(b1-4)[Fuc(a1-6)]GlcNAc
Summary of the method: as §1

[3] = biological target: Fuc(a1-2)Gal(b1-3)[Fuc(a1-4)]GlcNAc
Summary of the method: as §1

Fuc(a1-2)Gal6S(b1-4)Glc = biological target: Fuc(a1-2)Gal6S(b1-4)Glc
Summary of the method: as §1

Fuc(a1-4)GlcNAc = biological target: Fuc(a1-4)GlcNAc
Summary of the method: as §1

Fuc(b1-3)GlcNAc = biological target: Fuc(b1-3)GlcNAc
Summary of the method: as §1

[4] = biological target: Gal(a1-3)Gal(b1-4)GlcNAc(b1-2)Man
Summary of the method: as §1

[5] = biological target: Gal(a1-3)Gal(b1-4)GlcNAc(b1-3)GalNAc
Summary of the method: as §1

[6] = biological target: Gal(a1-4)Gal(b1-4)GlcNAc(b1-3)Gal(b1-4)Glc
Summary of the method: as §1

Gal(b1-3)GalNAc(b1-3)Gal = biological target: Gal(b1-3)GalNAc(b1-3)Gal
Summary of the method: as §1

[7] = biological target: Gal(b1-3)GlcNAc(b1-2)Man(a1-3)[Gal(b1-3)GlcNAc(b1-2)Man(a1-6)]Man(b1-4)GlcNAc(b1-4)[Fuc(a1-6)]GlcNAc
Summary of the method: as §1

[8] = biological target: Gal(b1-3)[Fuc(a1-4)]GlcNAc(b1-2)Man
Summary of the method: as §1

[9] = biological target: Gal(b1-4)GlcNAc(b1-2)Man(a1-3)[Gal(b1-4)GlcNAc(b1-2)Man(a1-6)]Man(b1-4)GlcNAc(b1-4)[Fuc(a1-6)]GlcNAc
Summary of the method: as §1

[10] = biological target: Gal(b1-4)GlcNAc(b1-2)Man(a1-3)[Gal(b1-4)GlcNAc(b1-2)Man(a1-6)][Gal(b1-4)GlcNAc(b1-4)]Man(b1-4)GlcNAc(b1-4)[Fuc(a1-6)]GlcNAc
Summary of the method: as §1

[11] = biological target: Gal(b1-4)GlcNAc(b1-2)Man(a1-6)Man(b1-4)GlcNAc(b1-4)GlcNAc
Summary of the method: as §1

[12] = biological target: Gal(b1-4)GlcNAc(b1-2)[Gal(b1-4)GlcNAc(b1-6)]Man(a1-6)[Gal(b1-4)GlcNAc(b1-2)Man(a1-3)]Man(b1-4)GlcNAc(b1-4)[Fuc(a1-6)]GlcNAc
Summary of the method: as §1

[13] = biological target: Gal(b1-4)GlcNAc(b1-3)Gal(b1-3)GalNAc
Summary of the method: as §1

[14] = biological target: Gal(b1-4)GlcNAc(b1-3)Gal(b1-4)GlcNAc
Summary of the method: as §1

[15] = biological target: Gal(b1-4)GlcNAc(b1-3)Gal(b1-4)GlcNAc(b1-2)Man(a1-3)[Gal(b1-4)GlcNAc(b1-3)Gal(b1-4)GlcNAc(b1-2)Man(a1-6)]Man(b1-4)GlcNAc(b1-4)[Fuc(a1-6)]GlcNAc
Summary of the method: as §1

[16] = biological target: Gal(b1-4)GlcNAc(b1-3)Gal(b1-4)GlcNAc(b1-3)Gal(b1-4)GlcNAc(b1-2)Man(a1-3)[Gal(b1-4)GlcNAc(b1-3)Gal(b1-4)GlcNAc(b1-3)Gal(b1-4)GlcNAc(b1-2)Man(a1-6)]Man(b1-4)GlcNAc(b1-4)[Fuc(a1-6)]GlcNAc
Summary of the method: as §1

[17] = biological target: Gal(b1-4)GlcNAc(b1-3)Gal(b1-4)GlcNAc(b1-3)Gal(b1-4)GlcNAc(b1-3)Gal(b1-4)GlcNAc(b1-2)Man(a1-3)[Gal(b1-4)GlcNAc(b1-3)Gal(b1-4)GlcNAc(b1-3)Gal(b1-4)GlcNAc(b1-3)Gal(b1-4)GlcNAc(b1-2)Man(a1-6)]Man(b1-4)GlcNAc(b1-4)[Fuc(a1-6)]GlcNAc
Summary of the method: as §1

[18] = biological target: Gal(b1-4)GlcNAc(b1-3)Gal(b1-4)GlcNAc(b1-3)Gal(b1-4)GlcNAc(b1-3)Gal(b1-4)GlcNAc(b1-3)Gal(b1-4)GlcNAc(b1-2)Man(a1-3)[Gal(b1-4)GlcNAc(b1-3)Gal(b1-4)GlcNAc(b1-3)Gal(b1-4)GlcNAc(b1-3)Gal(b1-4)GlcNAc(b1-3)Gal(b1-4)GlcNAc(b1-2)Man(a1-6)]Man(b1-4)GlcNAc(b1-4)[Fuc(a1-6)]GlcNAc
Summary of the method: as §1

[19] = biological target: Gal(b1-4)GlcNAc(b1-3)Gal(b1-4)GlcNAc(b1-6)[Gal(b1-3)]GalNAc
Summary of the method: as §1

Gal6S(b1-3)GlcNAc6S = biological target: Gal6S(b1-3)GlcNAc6S
Summary of the method: as §1

Gal6S(b1-4)Glc6S = biological target: Gal6S(b1-4)Glc6S
Summary of the method: as §1

GalNAc4S6S(b1-4)GlcNAc = biological target: GalNAc4S6S(b1-4)GlcNAc
Summary of the method: as §1

[20] = biological target: GlcNAc(a1-3)Gal(b1-4)GlcNAc
Summary of the method: as §1

[21] = biological target: GlcNAc(b1-2)[GlcNAc(b1-6)]Man(a1-6)[GlcNAc(b1-2)Man(a1-3)]Man(b1-4)GlcNAc(b1-4)[Fuc(a1-6)]GlcNAc
Summary of the method: as §1

[22] = biological target: GlcNAc(b1-3)Gal(b1-4)GlcNAc(b1-2)Man(a1-3)[GlcNAc(b1-3)Gal(b1-4)GlcNAc(b1-2)Man(a1-6)]Man(b1-4)GlcNAc(b1-4)GlcNAc
Summary of the method: as §1

[23] = biological target: GlcNAc(b1-3)Gal(b1-4)GlcNAc(b1-3)Gal(b1-4)GlcNAc(b1-2)Man(a1-3)[GlcNAc(b1-3)Gal(b1-4)GlcNAc(b1-3)Gal(b1-4)GlcNAc(b1-2)Man(a1-6)]Man(b1-4)GlcNAc(b1-4)[Fuc(a1-6)]GlcNAc
Summary of the method: as §1

Kdn(a2-3)Gal(b1-3)GalNAc = biological target: Kdn(a2-3)Gal(b1-3)GalNAc
Summary of the method: as §1

[24] = biological target: Man(a1-3)[Man(a1-6)]Man(b1-4)GlcNAc(b1-4)[Fuc(a1-6)]GlcNAc
Summary of the method: as §1

[25] = biological target: Neu5Ac(a2-3)Gal(b1-3)GlcNAc(b1-2)[Neu5Ac(a2-3)Gal(b1-3)GlcNAc(b1-4)]Man(a1-6)[Neu5Ac(a2-3)Gal(b1-3)GlcNAc(b1-2)Man(a1-3)]Man(b1-4)GlcNAc(b1-4)GlcNAc
Summary of the method: as §1

[26] = biological target: Neu5Ac(a2-3)Gal(b1-3)GlcNAc6S
Summary of the method: as §1

[27] = biological target: Neu5Ac(a2-3)Gal(b1-4)GlcNAc(b1-2)Man(a1-3)[Neu5Ac(a2-3)Gal(b1-4)GlcNAc(b1-2)Man(a1-6)]Man(b1-4)GlcNAc(b1-4)[Fuc(a1-6)]GlcNAc
Summary of the method: as §1

[28] = biological target: Neu5Ac(a2-6)Gal(b1-4)GlcNAc(b1-2)Man(a1-3)[Neu5Ac(a2-3)Gal(b1-4)GlcNAc(b1-2)Man(a1-6)]Man(b1-4)GlcNAc(b1-4)GlcNAc
Summary of the method: as §1

[29] = biological target: Neu5Ac(a2-6)Gal(b1-4)GlcNAc(b1-2)Man(a1-3)[Neu5Ac(a2-6)Gal(b1-4)GlcNAc(b1-2)Man(a1-6)]Man(b1-4)GlcNAc(b1-4)[Fuc(a1-6)]GlcNAc
Summary of the method: as §1

[30] = biological target: Neu5Ac(a2-6)Gal(b1-4)GlcNAc(b1-6)[Gal(b1-3)GlcNAc(b1-3)]Gal(b1-4)Glc
Summary of the method: as §1

[31] = biological target: Neu5Ac(a2-8)Neu5Ac(a2-8)Neu5Ac(a2-3)[GalNAc(b1-4)]Gal(b1-4)Glc
Summary of the method: as §1

Neu5Ac(b2-6)GalNAc = biological target: Neu5Ac(b2-6)GalNAc
Summary of the method: as §1

B1: BTL (Bryothamnion triquetrum) (protein)
chain: ADPICGSSGYSCTTPAILTPKSPGSFPSGYSKVIVTGVGGSYSVYIHRPDGFKVYKASEGGCASFGSYSGGGNSEVGKYGSGGTVVAVACK
- glycan array binding signal (z-score) [1]: -0.262
- glycan array binding signal (z-score) [2]: 2.75
- glycan array binding signal (z-score) [3]: -0.245
- glycan array binding signal (z-score) (Fuc(a1-2)Gal6S(b1-4)Glc): -0.244
- glycan array binding signal (z-score) (Fuc(a1-4)GlcNAc): -0.199
- glycan array binding signal (z-score) (Fuc(b1-3)GlcNAc): -0.257
- glycan array binding signal (z-score) [4]: -0.311
- glycan array binding signal (z-score) [5]: -0.244
- glycan array binding signal (z-score) [6]: -0.208
- glycan array binding signal (z-score) (Gal(b1-3)GalNAc(b1-3)Gal): -0.22
- glycan array binding signal (z-score) [7]: 4.76
- glycan array binding signal (z-score) [8]: -0.111
- glycan array binding signal (z-score) [9]: 4.92
- glycan array binding signal (z-score) [10]: 0.352
- glycan array binding signal (z-score) [11]: -0.192
- glycan array binding signal (z-score) [12]: 6.49
- glycan array binding signal (z-score) [13]: -0.107
- glycan array binding signal (z-score) [14]: -0.27
- glycan array binding signal (z-score) [15]: 6.38
- glycan array binding signal (z-score) [16]: 5.89
- glycan array binding signal (z-score) [17]: 4.48
- glycan array binding signal (z-score) [18]: 4.45
- glycan array binding signal (z-score) [19]: -0.128
- glycan array binding signal (z-score) (Gal6S(b1-3)GlcNAc6S): -0.24
- glycan array binding signal (z-score) (Gal6S(b1-4)Glc6S): -0.18
- glycan array binding signal (z-score) (GalNAc4S6S(b1-4)GlcNAc): -0.129
- glycan array binding signal (z-score) [20]: -0.194
- glycan array binding signal (z-score) [21]: 4.85
- glycan array binding signal (z-score) [22]: -0.193
- glycan array binding signal (z-score) [23]: 4.09
- glycan array binding signal (z-score) (Kdn(a2-3)Gal(b1-3)GalNAc): -0.259
- glycan array binding signal (z-score) [24]: 4.2
- glycan array binding signal (z-score) [25]: -0.099
- glycan array binding signal (z-score) [26]: -0.24
- glycan array binding signal (z-score) [27]: 5.15
- glycan array binding signal (z-score) [28]: -0.249
- glycan array binding signal (z-score) [29]: 8.12
- glycan array binding signal (z-score) [30]: -0.204
- glycan array binding signal (z-score) [31]: -0.289
- glycan array binding signal (z-score) (Neu5Ac(b2-6)GalNAc): -0.274
